POLH inh = blocks human DNA polymerase eta activity. Q9Y253. recombinant Pol eta, fluorescent DNA replication assay. Potency, µM (doses to about 114 µM), most hits filed as inhibitors. actives 1.2% (n = 390,000)
Target sequence (Q9Y253 whole entry, looked up): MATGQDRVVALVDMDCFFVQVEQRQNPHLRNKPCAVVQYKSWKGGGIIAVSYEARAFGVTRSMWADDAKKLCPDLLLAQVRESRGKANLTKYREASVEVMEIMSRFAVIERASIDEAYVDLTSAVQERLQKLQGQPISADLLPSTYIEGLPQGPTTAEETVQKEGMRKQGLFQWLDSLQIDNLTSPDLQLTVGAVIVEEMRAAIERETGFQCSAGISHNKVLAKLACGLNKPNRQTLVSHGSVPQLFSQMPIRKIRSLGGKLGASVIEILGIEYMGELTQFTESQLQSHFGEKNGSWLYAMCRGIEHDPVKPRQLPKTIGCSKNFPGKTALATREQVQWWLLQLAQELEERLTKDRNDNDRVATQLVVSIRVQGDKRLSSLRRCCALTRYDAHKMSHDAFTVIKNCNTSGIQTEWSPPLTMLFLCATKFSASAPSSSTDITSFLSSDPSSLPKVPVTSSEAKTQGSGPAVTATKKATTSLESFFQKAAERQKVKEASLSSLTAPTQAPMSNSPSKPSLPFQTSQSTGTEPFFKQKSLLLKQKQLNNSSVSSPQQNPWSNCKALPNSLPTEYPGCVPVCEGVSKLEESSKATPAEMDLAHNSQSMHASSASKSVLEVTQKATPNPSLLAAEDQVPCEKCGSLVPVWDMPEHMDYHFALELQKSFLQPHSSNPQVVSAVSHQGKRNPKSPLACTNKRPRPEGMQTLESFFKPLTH
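Pol eta (10 nM) was preincubated with compounds for 15 min at room temperature, after which fluorescent replication substrate (50 nM final) was added to start the reaction. Fluorescence was read kinetically at 0 and 10 min.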
GLS inh = blocks human kidney-isoform glutaminase activity; O94925; GLS enzymatic activity, qHTS titration; Potency, µM (highest dose often 45.5 µM), actives largely listed as inhibitors; actives 0.21% (n = 410,000); AID 624170
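Two-point fluorescence kinetic (t0, 30 min RT) for hKGA; glutamate detected via glutamate oxidase–HRP–Amplex Red. Substrate: 1 mM L-glutamine solution; buffer 45 mM KH2PO4, pH 8.2.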
Pol iota inh = inhibitors of human DNA polymerase iota; Q9UNA4; Pol iota fluorescent replication assay, 10 min; Potency, µM (titrated, usually from 115 µM), actives largely listed as inhibitors; actives 1% (n = 390,000); AID 588590
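Pol iota at 10 nM preincubated 15 min with compounds at room temperature; reaction started with fluorescent substrate, 50 nM final. Fluorescence read kinetically at 0 and 10 min; buffer-only wells as negative control.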
GCN5L2 inh = inhibitors of human GCN5L2 histone acetyltransferase. Q92830. GCN5L2 HAT assay, ThioGlo1 CoA-SH fluorescence. Potency, µM (doses to about 58.9 µM), most hits filed as inhibitors. actives 0.21% (n = 390,000). AID 504327
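ThioGlo1-coupled HAT assay: 20nM GCN5L2, 70uM acetyl-CoA, 75uM H3(1-25) peptide, pH 7.5. Fluorescence read at 340/540nm at start and after 20 min at room temperature.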
POLB inh = blocks human DNA polymerase beta activity | Pol beta primer extension/strand displacement, fluorescence kinetic | Potency, µM (top dose mostly 114 µM), usual class: inhibitors | actives 1.3% (n = 340,000) | AID 485314
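Homogeneous kinetic assay of primer extension and strand displacement by 10 nM Pol beta, preincubated 15 min at room temperature with compound before 50 nM substrate (final) was added. Read at 0 and 10 min; four-parameter Hill fit.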
POLK inh = blocks human DNA polymerase kappa activity | Q9UBT6 | purified Pol kappa, fluorescent DNA synthesis assay, 10 min | Potency, µM (highest dose often 107 µM), most hits filed as inhibitors | actives 0.53% (n = 400,000)
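First, compounds were pin-transferred onto 10 nM Pol kappa. After 15 min at room temperature, substrate was added to 50 nM final. Fluorescence was then measured kinetically at 0 and 10 min.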
Of the large screens only hits and unclear results are named; the others gave an inactive call. The list is not random: actives were taken first. Their share in the collection is about 2.4%. The call rests on the fitted dose curve; in most records, active means well fitted inhibition curve with a large enough effect; inconclusive means small, poorly fitted or top-dose-only effect, or another doubt; inactive means no such curve, though single readings can be large or run the other way.

Cc1c(C)c2ccc(OCC(=O)NC(Cc3c[nH]c4ccc(O)cc34)C(=O)O)c(C)c2oc1=O (stereo unspecified)	POLH inh inconclusive, GLS inh 11.2µM
CCOc1cc(/C=C(\C#N)C(N)=O)cc(CSc2ccccc2)c1O	none (no result: POLH inh, GLS inh, Pol iota inh, POLB inh)
O=S1(=O)CCO[C@H]2CCCC[C@@H]2N1Cc1ccccc1F	none (no result: POLH inh, GLS inh, GCN5L2 inh, POLB inh)
Cc1ccc(C(=O)N/N=C\c2ccc(Br)o2)o1	GCN5L2 inh 2.5µM
CCN(CC)c1nc(N)c2c(N)n(-c3ccccc3C)c(=S)c(C#N)c2c1C#N	POLH inh 45µM, Pol iota inh inconclusive, POLK inh inconclusive
Cc1cccc(OC(=O)CSc2nnc(CNC(=O)c3ccccc3)o2)c1C	none
CCCN1CCC(=O)N(CCN=[N+]=[N-])CC1	POLB inh 32µM
CCC(=O)OC1(C)C(=O)C=C2C=C(C3CC3)OC=C2C1=O (stereo unspecified)	POLH inh inconclusive, Pol iota inh inconclusive, POLK inh inconclusive (no result: GCN5L2 inh, POLB inh)
COc1ccccc1/C=C1\SC(=S)N(Nc2nc(C)cc(C)n2)C1=O	Pol iota inh inconclusive
O=C(N/N=C/c1cc(Cl)cc([N+](=O)[O-])c1O)c1cc(-c2ccccn2)nc2ccccc12	POLH inh 79.4µM
Nc1[nH]c(=S)[nH]c(=O)c1N	none (no result: POLH inh, GLS inh, GCN5L2 inh, POLB inh)
CCN(CC(=O)Nc1ccc(NC(C)=O)cc1)C(=O)c1cccc(-n2cccc2)c1	POLH inh inconclusive, Pol iota inh 56µM (no result: POLB inh)
COc1ccc(-n2cc(-c3ccccc3)c3c(N4CCCC(C)C4)ncnc32)cc1 (stereo unspecified)	none
COCc1ccc(CN2CCc3c([nH]c4ccccc34)C2C(C)(C)C)o1 (stereo unspecified)	POLB inh 20µM
O=C(O)c1ccccc1-c1ccc(/C=C/c2cc(C(F)(F)F)[nH]c(=O)n2)o1	POLH inh 50µM, Pol iota inh inconclusive, POLB inh inconclusive, POLK inh inconclusive
CC1=C(C(=O)OC(C)C)C(c2ccc(C)o2)NC(=O)N1 (stereo unspecified)	none
COc1ccc(N2CCN(C(c3ccc(C)cc3)c3nnnn3C(C)(C)C)CC2)cc1 (stereo unspecified)	none (no result: POLH inh, GLS inh, GCN5L2 inh, POLB inh)
COC/C=C/C1=CC2=CC(=O)C(C)(OC(=O)c3cnc4ccccc4n3)C(=O)C2=CN1c1ccc(CO)cc1 (stereo unspecified)	GCN5L2 inh inconclusive, POLB inh 1.8µM (no result: POLH inh, GLS inh, Pol iota inh, POLK inh)
O=C(O)c1ccccc1-c1ccc(C=c2sc3nc4cc(Br)cnc4n3c2=O)o1	GLS inh 7.9µM (no result: POLH inh, Pol iota inh, GCN5L2 inh, POLB inh, POLK inh)
COc1ccc(C(=O)Nc2cccc(NC(C)=O)c2)cc1OC	POLH inh inconclusive, Pol iota inh inconclusive, POLB inh 8.9µM, POLK inh inconclusive
CC(C)(C)C(=O)NC1(C(F)(F)F)C(=O)Nc2c1c(=O)[nH]c(=O)n2-c1ccccc1 (stereo unspecified)	none
Cc1cc(O)c(C(=O)/C=C/c2cccc([N+](=O)[O-])c2)c(=O)o1	POLH inh 79µM, Pol iota inh 40µM, GCN5L2 inh inconclusive, POLB inh inconclusive, POLK inh inconclusive
COc1ccc(-c2noc(-c3ccccc3NC(=O)c3cc(OC)c(OC)c(OC)c3)n2)cc1	none
Cc1oc(-c2ccccc2Cl)nc1CSCC(=O)N1CCCC1	POLB inh 79.4µM
CCC(=O)Nc1ccc(C(=O)CSc2nnc(-c3ccccc3F)n2C2CC2)cc1	POLH inh inconclusive, Pol iota inh inconclusive, POLB inh 28µM
CCCCCC/C=C/c1ccc(C2C3C=CCC(C)C3C(=O)N2Cc2ccccc2)c(F)c1 (stereo unspecified)	none (no result: POLH inh, GLS inh, GCN5L2 inh, POLB inh)
O=[N+]([O-])c1cc([N+](=O)[O-])c(Oc2cccc3c2CCCC3)cc1NN1CCCCC1	none (no result: GCN5L2 inh, POLB inh)
Cc1ccc(-c2nc(=Nc3c(C)cc(C)cc3C)sn2-c2ccccc2)cc1	none (no result: POLH inh, GLS inh, GCN5L2 inh, POLB inh)
NC(=O)C[C@@H]1NC(=O)[C@H](CCC(=O)O)NC(=O)c2cc([N+](=O)[O-])cc(I)c2OCC[C@@H](C(N)=O)NC1=O	POLH inh 35.5µM, POLK inh inconclusive
O=c1cc(CSc2nnc(-c3cccs3)n2Cc2ccccc2)nc2sc3ccccc3n12	POLH inh inconclusive, GLS inh inconclusive, Pol iota inh 12.6µM, POLB inh 10µM, POLK inh 79.4µM
Cc1ccc(CNC(=O)c2ccc3c(c2)NC(=O)C(CS(=O)(=O)Cc2cccc(F)c2)N3)cc1 (stereo unspecified)	none
Cc1csc[n+]1CC(=O)c1ccccc1	none (no result: POLH inh, GLS inh, GCN5L2 inh, POLB inh)
CC=Cc1cc2c(c(=O)o1)C(=O)C(O)C(C)O2 (stereo unspecified)	POLH inh inconclusive, Pol iota inh 50µM (no result: GCN5L2 inh, POLB inh)
CCCCCN1N=C(C)CC1=O	Pol iota inh 1.1µM
COc1ccc(CN2CCC3C=CCC(C(=O)O)C3C2=O)cc1OC (stereo unspecified)	none (no result: POLH inh, GLS inh, GCN5L2 inh, POLB inh)
Cn1ncc(N=Cc2c(O)ccc3ccccc23)c1C(=O)Nc1cccc(Cl)c1	POLH inh 50µM, Pol iota inh inconclusive
NC(=O)c1ccc(N=C2C(=O)Nc3ccc([N+](=O)[O-])cc32)cc1	POLH inh 20µM, Pol iota inh inconclusive, POLB inh inconclusive
Cc1cc(=O)n(CC(=O)Nc2ccc([N+](=O)[O-])cc2)c(-n2nc(C)cc2C)n1	none
Cc1c(C(=O)OCc2ccccc2)[nH]c2c1C(=O)CC(c1ccco1)C2 (stereo unspecified)	POLH inh 22µM, POLB inh 11µM, POLK inh inconclusive
O=C(Nc1cccc(C(F)(F)F)c1)Oc1ccccc1N1CCOCC1	none
Cc1cc(C(=O)COC(=O)c2ccc([N+](=O)[O-])o2)c(C)n1CC1CCCO1 (stereo unspecified)	Pol iota inh inconclusive, POLB inh inconclusive
COc1ccccc1Nc1nc(NCCCN(C)C)nc(N)c1[N+](=O)[O-]	GLS inh inconclusive, POLB inh 17.8µM
COc1ccccc1NC(=O)CCSCCC(=O)Nc1ccccc1OC	POLH inh inconclusive, POLB inh 56µM
C[C@@H]1OC(OC2CC[C@@]3(C)C(CC[C@@]4(C)C3CC=C3C5CC(C)(C)CC[C@]5(C(=O)OC5OCC(O)[C@@H](O)[C@@H]5OC5O[C@@H](C)[C@H](O[C@H]6OC(CO)C(O)C(O)C6O)C(O)C5O)C(O)C[C@@]34C)C2(C)C)C(O)C(O)[C@H]1OC1OCC(O)C(O)[C@H]1O (stereo partly specified)	POLK inh 25.1µM (no result: POLH inh, GLS inh, Pol iota inh, POLB inh)
CCCC1(C)C(C#N)(C#N)C1(C#N)C#N	none (no result: POLH inh, GLS inh, Pol iota inh, POLB inh)
O=C(Nc1ccc2c(c1)OCO2)C1Cc2ccccc2CN1S(=O)(=O)c1cccs1 (stereo unspecified)	POLH inh inconclusive, Pol iota inh 20µM, POLB inh 16µM, POLK inh inconclusive
CC1(NC(=O)CC[N+](C)(C)CCO)CS(=O)(=O)CC1S(=O)(=O)[O-] (stereo unspecified)	POLB inh 2µM (no result: POLH inh, GLS inh, Pol iota inh, POLK inh)
O=C1c2cccnc2C(=O)N1CO	none
Nc1ncnc2c1ncn2[C@@H]1O[C@H](C(=O)NC2CC2)[C@H](O)[C@H]1O	none (no result: GLS inh, GCN5L2 inh, POLK inh)
COCCOC(=O)c1[nH]c2c(c1C)C(=O)CC(c1ccccc1)C2 (stereo unspecified)	none
